Laboratory results reported in the supplement of paper PMC10849652.
Targets with a hit are over-represented here; the source holds about 7,900 in all. About 0.6% of all pairs of compound and target were hits.

Key:
Experiment in all cases: log2 fold change, soluble protein after heating vs DMSO (PISA); higher = thermal stabilisation; K562 cells, 10 uM, 30 min; active = over 0.2 and 3.5 SD of the protein, either way, in both replicates (recomputed)
[1] = compound: COC1=CC=C(C=C1)CN2C=CC3=C2C=C(C=C3)C(=O)NO
In short: (§1)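 Quantification of soluble protein used TMTpro 16plex LC-MS/MS, with channel sums equalised. Samples were the supernatant after 21,000xg for 90 min of pooled aliquots from K562 cells (2×10^6 cells/mL) treated with 10 μM compound for 30 min, heated for 3 min over 48°C-58°C, and extracted in PBS with 0.5% NP-40 at 4°C. Values, from duplicates, describe thermal stability against control samples on a log2 fold-change scale.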

zotarolimus = compound: CO[C@H]1C[C@@H]2CC[C@@H](C)[C@@](O)(O2)C(=O)C(=O)N2CCCC[C@H]2C(=O)O[C@H]([C@H](C)C[C@@H]2CC[C@H](n3cnnn3)[C@H](OC)C2)CC(=O)[C@H](C)/C=C(\C)[C@@H](O)[C@@H](OC)C(=O)[C@H](C)C[C@H](C)/C=C/C=C/C=C/1C [zotarolimus]
In short: as §1

idasanutlin = compound: COc1cc(C(=O)O)ccc1NC(=O)[C@@H]1N[C@@H](CC(C)(C)C)[C@](C#N)(c2ccc(Cl)cc2F)[C@H]1c1cccc(Cl)c1F [idasanutlin]
In short: as §1

pictilisib = compound: CS(=O)(=O)N1CCN(Cc2cc3nc(-c4cccc5[nH]ncc45)nc(N4CCOCC4)c3s2)CC1 [pictilisib]
In short: as §1

crizotinib = compound: C[C@@H](Oc1cc(-c2cnn(C3CCNCC3)c2)cnc1N)c1c(Cl)ccc(F)c1Cl [crizotinib]
In short: as §1

[2] = compound: C[C@@H]1COCCN1C2=NC(=NC(=C2)C3(CC3)S(=O)(=O)C)C4=C5C=CNC5=CC=C4
In short: as §1

[3] = compound: C[C@H](C1=CC=C(C=C1)C(=O)NC2=C3C=CNC3=NC=C2)N
In short: as §1

duvelisib = compound: C[C@H](Nc1ncnc2nc[nH]c12)c1cc2cccc(Cl)c2c(=O)n1-c1ccccc1 [duvelisib]
In short: as §1

gandotinib = compound: Cc1cc(Nc2cc(CN3CCOCC3)c3nc(C)c(Cc4ccc(Cl)cc4F)n3n2)n[nH]1 [gandotinib]
In short: as §1

[4] = compound: Cc1cc(SCc2sc(-c3ccc(C(F)(F)F)cc3)nc2C)ccc1OCC(=O)O
In short: as §1

doramapimod = compound: Cc1ccc(-n2nc(C(C)(C)C)cc2NC(=O)Nc2ccc(OCCN3CCOCC3)c3ccccc23)cc1 [doramapimod]
In short: as §1

filanesib = compound: CON(C)C(=O)N1N=C(c2cc(F)ccc2F)S[C@@]1(CCCN)c1ccccc1 [filanesib]
In short: as §1

[5] = compound: COc1cc2nc(-c3cc(F)ccc3O)nc(N[C@@H]3CNC[C@H]3C(C)(C)O)c2cc1OC
In short: as §1

gefitinib = compound: COc1cc2ncnc(Nc3ccc(F)c(Cl)c3)c2cc1OCCCN1CCOCC1 [gefitinib]
In short: as §1

lapatinib = compound: CS(=O)(=O)CCNCc1ccc(-c2ccc3ncnc(Nc4ccc(OCc5cccc(F)c5)c(Cl)c4)c3c2)o1 [lapatinib]
In short: as §1

[6] = compound: CS(=O)(=O)c1ccc(-c2cnc(N)c(C(=O)Nc3ccccc3)n2)cc1
In short: as §1

ispinesib = compound: Cc1ccc(C(=O)N(CCCN)[C@@H](c2nc3cc(Cl)ccc3c(=O)n2Cc2ccccc2)C(C)C)cc1 [ispinesib]
In short: as §1

alisertib = compound: COc1cc(Nc2ncc3c(n2)-c2ccc(Cl)cc2C(c2c(F)cccc2OC)=NC3)ccc1C(=O)O [alisertib]
In short: as §1

[7] = compound: COc1cccc2cc(-c3nc([C@H]4CC[C@H](C(=O)O)CC4)n4ncnc(N)c34)[nH]c12
In short: as §1

tozasertib = compound: Cc1cc(Nc2cc(N3CCN(C)CC3)nc(Sc3ccc(NC(=O)C4CC4)cc3)n2)n[nH]1 [tozasertib]
In short: as §1

Measured: log2 fold change

LRRFIP1 isoform 4 (UniProt Q32MZ4)
Chain of UniProt Q32MZ4 (Q32MZ4 whole entry, looked up): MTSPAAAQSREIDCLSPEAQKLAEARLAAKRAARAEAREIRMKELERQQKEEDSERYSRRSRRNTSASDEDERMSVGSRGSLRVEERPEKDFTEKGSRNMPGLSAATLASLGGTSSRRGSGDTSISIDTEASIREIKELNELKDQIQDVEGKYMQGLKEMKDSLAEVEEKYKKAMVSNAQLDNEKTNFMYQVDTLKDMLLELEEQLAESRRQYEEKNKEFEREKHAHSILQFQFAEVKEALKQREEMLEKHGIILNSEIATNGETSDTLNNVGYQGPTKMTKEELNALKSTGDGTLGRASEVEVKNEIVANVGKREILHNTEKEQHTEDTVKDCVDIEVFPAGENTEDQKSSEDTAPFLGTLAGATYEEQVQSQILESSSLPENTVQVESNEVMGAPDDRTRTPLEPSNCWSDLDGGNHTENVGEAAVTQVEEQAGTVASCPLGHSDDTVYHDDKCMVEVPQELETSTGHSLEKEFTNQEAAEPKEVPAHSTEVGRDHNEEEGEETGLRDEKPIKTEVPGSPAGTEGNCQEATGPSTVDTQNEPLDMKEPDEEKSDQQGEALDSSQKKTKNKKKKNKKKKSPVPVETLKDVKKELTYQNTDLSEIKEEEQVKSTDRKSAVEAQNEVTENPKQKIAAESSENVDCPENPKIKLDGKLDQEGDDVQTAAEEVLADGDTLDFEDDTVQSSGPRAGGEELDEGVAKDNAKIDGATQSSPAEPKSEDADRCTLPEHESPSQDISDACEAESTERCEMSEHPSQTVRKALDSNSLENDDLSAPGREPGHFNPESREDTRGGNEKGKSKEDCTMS
inactive: [1] -0.061 | zotarolimus 0.202 | idasanutlin 0.108 | pictilisib -0.046 | crizotinib 0.012 | [2] 0.175 | [3] 0.59 | duvelisib 0.025 | gandotinib 0.548 | [4] -0.025 | doramapimod -0.016

MARCHF3 (UniProt Q86UD3)
Chain of UniProt Q86UD3 (Q86UD3 whole entry, looked up): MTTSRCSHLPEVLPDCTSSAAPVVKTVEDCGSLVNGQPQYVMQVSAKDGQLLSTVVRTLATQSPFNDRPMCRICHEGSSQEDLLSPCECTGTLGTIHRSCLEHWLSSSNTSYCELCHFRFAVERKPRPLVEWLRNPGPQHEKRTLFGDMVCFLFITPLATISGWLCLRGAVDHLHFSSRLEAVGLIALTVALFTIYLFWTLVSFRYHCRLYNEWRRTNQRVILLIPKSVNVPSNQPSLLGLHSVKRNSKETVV
inactive: filanesib -0.272 | [5] 0.027 | gefitinib -0.195 | lapatinib -0.033 | [6] 0.243 | [2] 0.029

KIF21A (UniProt H0YI78)
inactive: ispinesib -0.041

KLHL18 (UniProt O94889)
Chain of UniProt O94889 (O94889 whole entry, looked up): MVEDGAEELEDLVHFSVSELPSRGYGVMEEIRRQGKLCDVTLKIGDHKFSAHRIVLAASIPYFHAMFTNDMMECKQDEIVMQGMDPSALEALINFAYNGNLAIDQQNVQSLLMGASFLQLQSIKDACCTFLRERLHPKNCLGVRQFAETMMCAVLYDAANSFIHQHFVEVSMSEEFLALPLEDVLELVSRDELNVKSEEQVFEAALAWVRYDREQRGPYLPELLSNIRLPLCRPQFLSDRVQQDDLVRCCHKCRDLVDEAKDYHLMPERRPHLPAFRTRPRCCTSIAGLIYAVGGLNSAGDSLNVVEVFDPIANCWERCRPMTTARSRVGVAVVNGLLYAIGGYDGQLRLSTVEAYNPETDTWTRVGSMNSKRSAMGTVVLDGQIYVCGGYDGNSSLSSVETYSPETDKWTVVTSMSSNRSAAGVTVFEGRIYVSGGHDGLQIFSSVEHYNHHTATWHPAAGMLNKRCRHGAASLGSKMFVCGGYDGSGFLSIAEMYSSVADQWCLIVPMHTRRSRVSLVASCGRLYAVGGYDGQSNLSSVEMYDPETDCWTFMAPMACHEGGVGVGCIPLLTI
inactive: filanesib 0 | zotarolimus 0.022 | idasanutlin -0.048 | alisertib -0.068 | [5] -0.048 | gefitinib 0.057 | [7] 0.038 | lapatinib 0.071 | pictilisib 0.09 | [6] 0.092 | [2] 0.078 | [3] -0.084 | duvelisib 0.049 | tozasertib -0.108 | [4] 0.02 | ispinesib 0.028
active: gandotinib -0.561

LPIN3 isoform 2 (UniProt Q9BQK8)
inactive: filanesib 0.006 | zotarolimus 0.011 | idasanutlin -0.075 | alisertib 0.022 | [5] 0.111 | gefitinib -0.029 | [7] -0.01 | lapatinib 0.022 | pictilisib 0.147 | [6] 0.016 | [2] 0.125 | [3] 0.011 | duvelisib 0.002 | gandotinib -0.059 | tozasertib -0.065 | [4] 0.015 | ispinesib -0.037

LRRCC1 (UniProt Q9C099)
Chain of UniProt Q9C099 (Q9C099 whole entry, looked up): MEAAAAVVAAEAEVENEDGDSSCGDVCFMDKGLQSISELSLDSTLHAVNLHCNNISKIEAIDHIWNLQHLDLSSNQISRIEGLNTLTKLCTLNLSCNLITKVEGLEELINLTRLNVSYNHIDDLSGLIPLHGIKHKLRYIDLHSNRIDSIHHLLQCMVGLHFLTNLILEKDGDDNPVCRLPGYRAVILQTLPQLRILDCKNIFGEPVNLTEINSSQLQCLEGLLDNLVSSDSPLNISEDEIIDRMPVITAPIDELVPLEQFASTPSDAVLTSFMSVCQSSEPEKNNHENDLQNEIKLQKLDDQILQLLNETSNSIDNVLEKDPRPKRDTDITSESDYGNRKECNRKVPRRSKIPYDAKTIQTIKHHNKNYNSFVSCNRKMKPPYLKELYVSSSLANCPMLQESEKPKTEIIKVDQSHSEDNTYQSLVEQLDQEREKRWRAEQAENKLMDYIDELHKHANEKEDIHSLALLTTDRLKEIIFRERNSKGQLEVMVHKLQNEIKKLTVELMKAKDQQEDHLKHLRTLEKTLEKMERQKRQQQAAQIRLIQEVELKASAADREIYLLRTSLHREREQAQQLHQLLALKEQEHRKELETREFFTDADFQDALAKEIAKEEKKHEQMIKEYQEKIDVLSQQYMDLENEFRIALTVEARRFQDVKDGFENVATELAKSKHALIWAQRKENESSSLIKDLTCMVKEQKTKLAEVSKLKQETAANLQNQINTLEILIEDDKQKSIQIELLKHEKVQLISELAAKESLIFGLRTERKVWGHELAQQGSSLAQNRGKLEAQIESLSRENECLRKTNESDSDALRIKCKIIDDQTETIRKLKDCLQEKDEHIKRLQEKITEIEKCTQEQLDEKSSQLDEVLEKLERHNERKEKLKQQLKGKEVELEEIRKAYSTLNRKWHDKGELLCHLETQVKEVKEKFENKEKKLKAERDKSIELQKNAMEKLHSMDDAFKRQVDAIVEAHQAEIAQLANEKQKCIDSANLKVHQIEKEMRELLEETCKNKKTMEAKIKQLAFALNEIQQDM
inactive: idasanutlin -0.069 | duvelisib 0.09 | tozasertib 0.006 | [4] 0.013 | ispinesib -0.301

LIN52 (UniProt Q52LA3)
Chain of UniProt Q52LA3 (Q52LA3 whole entry, looked up): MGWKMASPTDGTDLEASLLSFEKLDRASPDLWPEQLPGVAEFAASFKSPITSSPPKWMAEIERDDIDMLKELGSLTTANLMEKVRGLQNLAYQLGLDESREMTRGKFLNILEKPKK
inactive: [7] 0 | duvelisib -0.087 | [4] -0.059
active: alisertib -0.924

MFSD1 isoform 6 (UniProt Q9H3U5)
Chain of UniProt Q9H3U5 (Q9H3U5 whole entry, looked up): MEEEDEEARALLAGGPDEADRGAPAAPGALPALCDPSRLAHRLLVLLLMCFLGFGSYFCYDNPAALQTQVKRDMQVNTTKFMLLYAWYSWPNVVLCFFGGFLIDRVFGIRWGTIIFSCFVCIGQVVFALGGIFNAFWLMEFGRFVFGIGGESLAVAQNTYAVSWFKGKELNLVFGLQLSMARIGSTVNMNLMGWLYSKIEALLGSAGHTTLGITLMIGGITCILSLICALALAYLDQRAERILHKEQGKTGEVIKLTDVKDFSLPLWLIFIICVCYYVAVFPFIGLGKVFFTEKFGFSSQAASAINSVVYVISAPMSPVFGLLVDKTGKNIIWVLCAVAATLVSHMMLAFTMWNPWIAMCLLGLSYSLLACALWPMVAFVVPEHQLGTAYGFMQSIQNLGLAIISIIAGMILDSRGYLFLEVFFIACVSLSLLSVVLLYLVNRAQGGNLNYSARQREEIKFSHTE
inactive: filanesib -0.123 | zotarolimus -0.108 | idasanutlin -0.01 | alisertib -0.035 | [5] 0.019 | gefitinib -0.021 | [7] 0.181 | lapatinib -0.026 | pictilisib 0.055 | [6] 0.035 | [2] 0.076 | [3] -0.03 | gandotinib -0.077 | tozasertib 0.041
active: ispinesib -0.367

IPP (UniProt Q9Y573)
inactive: idasanutlin 0.051

MAGED1 isoform 2 (UniProt Q9Y5V3)
inactive: filanesib 0.264 | zotarolimus 0.001 | idasanutlin 0.054 | [5] -0.058 | gefitinib 0.228 | lapatinib 0.034 | [6] -0.012 | [2] 0.096 | [3] 0.205 | duvelisib 0.05 | [4] -0.008

MFSD12 isoform 3 (UniProt Q6NUT3)
Chain of UniProt Q6NUT3 (Q6NUT3 whole entry, looked up): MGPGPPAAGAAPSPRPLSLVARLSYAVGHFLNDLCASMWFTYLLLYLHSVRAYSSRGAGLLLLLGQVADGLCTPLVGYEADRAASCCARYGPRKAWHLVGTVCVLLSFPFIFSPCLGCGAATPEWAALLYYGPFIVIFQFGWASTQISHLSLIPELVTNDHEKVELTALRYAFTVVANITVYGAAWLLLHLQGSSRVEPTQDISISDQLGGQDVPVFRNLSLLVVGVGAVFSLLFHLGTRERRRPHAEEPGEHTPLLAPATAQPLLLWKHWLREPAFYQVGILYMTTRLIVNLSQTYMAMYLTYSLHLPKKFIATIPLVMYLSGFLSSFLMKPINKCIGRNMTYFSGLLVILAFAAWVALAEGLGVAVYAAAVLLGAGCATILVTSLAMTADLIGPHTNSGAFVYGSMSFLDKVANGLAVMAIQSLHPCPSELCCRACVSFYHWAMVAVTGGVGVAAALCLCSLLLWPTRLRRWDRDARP
inactive: filanesib -0.197 | zotarolimus 0.024 | idasanutlin -0.097 | pictilisib 0.069 | [6] 0.17 | [3] -0.213 | duvelisib 0.109 | gandotinib -0.122 | tozasertib 0.063 | [4] 0.065

LSR (UniProt M0QZL9)
inactive: filanesib 0.168 | [6] -0.03 | [2] 0.118

IGFBP6 (UniProt P24592)
Chain of UniProt P24592 (P24592 whole entry, looked up): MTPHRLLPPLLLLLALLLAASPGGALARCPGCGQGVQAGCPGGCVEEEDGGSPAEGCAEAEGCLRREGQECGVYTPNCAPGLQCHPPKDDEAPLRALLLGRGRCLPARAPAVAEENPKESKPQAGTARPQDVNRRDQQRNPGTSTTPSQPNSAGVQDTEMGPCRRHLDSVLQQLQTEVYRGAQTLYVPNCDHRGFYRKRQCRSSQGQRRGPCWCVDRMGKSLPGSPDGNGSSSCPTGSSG
inactive: [3] -0.035 | duvelisib 0.063 | [4] 0.14
active: zotarolimus -1.03 | idasanutlin 0.776 | ispinesib -0.712

LDLRAP1 (UniProt Q5SW96)
Chain of UniProt Q5SW96 (Q5SW96 whole entry, looked up): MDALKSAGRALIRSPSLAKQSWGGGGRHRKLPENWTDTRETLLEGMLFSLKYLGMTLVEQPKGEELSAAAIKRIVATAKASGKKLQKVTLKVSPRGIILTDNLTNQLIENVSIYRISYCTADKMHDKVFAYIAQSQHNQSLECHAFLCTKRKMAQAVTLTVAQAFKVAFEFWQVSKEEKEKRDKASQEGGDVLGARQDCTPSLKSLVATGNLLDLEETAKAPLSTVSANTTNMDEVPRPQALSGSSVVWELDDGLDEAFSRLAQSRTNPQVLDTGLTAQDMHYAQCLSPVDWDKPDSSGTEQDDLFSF
inactive: [1] 0.023 | crizotinib 0.004 | doramapimod 0.18 | ispinesib -0.088

ITPRID2 (UniProt P28290)
inactive: [1] 0 | [5] 0.141 | lapatinib -0.141 | crizotinib -0.201 | [2] 0.229 | doramapimod -0.056 | ispinesib -0.035

LOX (UniProt P28300)
Chain of UniProt P28300 (P28300 whole entry, looked up): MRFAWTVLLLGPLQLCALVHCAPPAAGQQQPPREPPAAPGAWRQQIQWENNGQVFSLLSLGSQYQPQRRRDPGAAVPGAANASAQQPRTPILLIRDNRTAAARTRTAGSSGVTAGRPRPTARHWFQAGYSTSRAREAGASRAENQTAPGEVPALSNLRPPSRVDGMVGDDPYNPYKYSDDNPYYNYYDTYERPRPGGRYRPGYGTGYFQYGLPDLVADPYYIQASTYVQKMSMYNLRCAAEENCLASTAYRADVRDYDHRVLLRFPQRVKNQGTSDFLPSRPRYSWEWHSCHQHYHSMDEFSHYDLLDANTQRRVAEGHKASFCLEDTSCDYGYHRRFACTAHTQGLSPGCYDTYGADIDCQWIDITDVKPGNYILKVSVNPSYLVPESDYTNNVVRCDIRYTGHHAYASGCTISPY
inactive: alisertib -0.111 | gefitinib -0.391 | [7] 0.146

LMNA isoform 2 (UniProt P02545)
inactive: tozasertib 0.357

KIF1B isoform 3 (UniProt O60333)
inactive: alisertib 0.251 | [7] -0.037
